# High-throughput results (PubChem BioAssay)
# An excerpt weighted towards active compounds, which were near 3% of everything screened.
# LGR2 inh: inhibitors of bursicon-induced LGR2 CRE-luciferase signal, primary screen, cell-based, HEK293, CRE-luciferase reporter, bursicon stimulation. Drosophila bursicon receptor LGR2 (rickets). bursicon-stimulated, 4 h. inhibition, % at 9.99 µM. 380,000 tested, 0.35% active;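 active means drop in luminescence signal, shown as inhibition above about 50% in the replicate tests, limit read from the data, passing the limit was not always enough; inconclusive means probably only some replicates passing the limit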;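 further: agonist challenge used bursicon conditioned medium at about half maximal strength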
# MITF TRPM1 HTS: activators of MITF-driven TRPM1 promoter reporter, primary screen, cell-based, SK-MEL-5, luciferase, single point. SK-MEL-5 TRPM1-promoter luciferase, 24 h; % of positive control, neutral wells = 0. activation, % at 12.5 µM. 300,000 tested, 0.75% active;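 active means mean activation of at least 80% with every replicate also reaching 80%; inconclusive means mean reaches 80% but some replicate falls short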;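 further: 0% = neutral control wells and 100% = parthenolide positive control wells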
# TWEAK-Fn14 inh: inhibitors of TWEAK-Fn14 signaling, primary screen, luciferase reporter cells, uHTS; inhibition, % at 10 µM; AID 1159606, 2016; 360,000 tested, 2% active; TWEAK-stimulated Fn14 reporter cells, luciferase luminescence, 8 h; in the data active means inhibition above about 50%
# EBV LMP1 NFkB: EBV LMP1-driven NF-kappaB luciferase reporter inhibitors, primary screen, cell-based, luminescence, single point; 350,000 tested, 0.69% active; inhibition, % at 12.5 µM; LMP1-induced NF-kappaB luciferase reporter cells; in the data active means inhibition above about 41%; inconclusive means no clear call, values can overlap the other calls;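 further: 0% = neutral control wells and 100% = reference inhibitor control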
# TROY NFkB inh: inhibitors of TROY-driven NF-kB signaling, primary screen, Q293 LMP1-TROYcd cells, NF-kB luciferase, uHTS | Q293 LMP1-TROYcd NF-kB luciferase reporter, 4 h | inhibition, % at 10 µM | 360,000 tested, 0.98% active;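 active means compounds whose plate-normalised and pattern-corrected inhibition of the luciferase reporter signal at the single screening dose is 50% or more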
# MITF TRPM1 inh: inhibitors of MITF-dependent TRPM1 promoter reporter, primary screen, cell-based, SK-MEL-5, single point, luciferase; SK-MEL-5 TRPM1 promoter luciferase, 24 h; inhibition, % at 12.5 µM; 330,000 tested, 0.83% active;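 active means mean inhibition across replicates of 60% or more, whatever share of single replicates reaches that level; inconclusive means some that reach 60%, reason not given; inactive means mean inhibition across replicates below 60%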
# Active calls of the source: *; u = inconclusive; x = no result shown.
SMILES,LGR2 inh,MITF TRPM1 HTS,TWEAK-Fn14 inh,EBV LMP1 NFkB,TROY NFkB inh,MITF TRPM1 inh
CC1COc2ccccc2N1S(=O)(=O)c1ccc(Cl)cc1 (stereo not given),-9,-19,6,-10,11,21
Clc1ccc(-c2nc3nc4ccccc4nc3n2Cc2ccco2)cc1,x,28,59*,-28,-5,-28
O=c1c2c3nc4ccccc4nc3n(-c3ccc4c(c3)OCCO4)c2ncn1C1CCCC1,x,-82,-9,-5,7,82*
CCOCCn1c(COc2ccc(C)cc2)nc2ccccc21,-23,42,-45,-20,-91,-49
Cc1nc2ccc(NC(=O)c3ccc(Cl)s3)cc2s1,-38,87*,-72,-57,-70,-89
CCC(=O)N1CC(=O)N2[C@H](CO)[C@H](c3ccc(C#CCc4ccccc4)cc3)[C@H]2C1,19,x,x,x,x,x
Cc1nccc(-c2ccc(-n3cnc4ccccc43)cc2)n1,x,42,13,2,-9,-42
O=C(Nc1ccc(N2CCN(C(=O)c3cccs3)CC2)cc1)c1ccc([N+](=O)[O-])o1,13,-96,5,-51,-11,98*
CC(=O)c1ccccc1-c1csc2ncnc(Sc3nnnn3C)c12,14,0,33,-46,-11,6
O=C(Nc1ccc(-c2csc(Nc3cccc(C(F)(F)F)c3)n2)cc1)c1ccccc1,-13,-17,65*,-11,-2,16
O=[N+]([O-])c1ccccc1CSc1ccccn1,-8,x,-25,4,-2,-7
Fc1ccccc1C1CC(c2ccco2)=Nc2ccccc2S1 (stereo not given),-51,-8,53*,-46,43,5
C/C=C/c1ccc([C@H]2[C@@H](CO)N(C(C)=O)C23CN(C(=O)c2ccc(F)cc2)C3)cc1,1,x,x,x,x,x
CNC[C@H]1Oc2ccc(NS(=O)(=O)c3cccs3)cc2C(=O)N([C@@H](C)CO)C[C@H]1C,27,x,x,x,x,x
Cc1cccc(C(=O)Nc2scc(-c3ccc(Br)cc3)c2C(=O)O)c1,x,x,23,9,22,-14
O=c1c2ccccc2sc2ccc(C#CC3(O)CCCCC3)cc12,100*,-92,107*,81*,92*,93*
CCCN(C)C[C@H]1OCc2ccccc2-c2ccccc2C(=O)N([C@@H](C)CO)C[C@H]1C,23,x,x,x,x,x
CCCCCOc1ccc(C(=O)N(Cc2ccco2)C2CCS(=O)(=O)C2)cc1 (stereo not given),10,-12,-8,2,6,3
O=C(c1ccccc1F)N1CCN(c2ccc([N+](=O)[O-])c(NCc3cccnc3)c2)CC1,14,x,72*,x,15,x
C[C@@H]1CN([C@@H](C)CO)C(=O)Cc2cc(NC(=O)Nc3ccc(F)cc3)ccc2O[C@@H]1CN(C)Cc1ccc(Cl)c(Cl)c1,4,-22,60*,-16,21,20
Cc1[nH]n(-c2ccccc2)c(=O)c1N=Nc1ccc2c(c1)OCCO2,-71,74,-14,-57,-44,-69
COc1ccc(/C=N/Nc2nc(C)c([N+](=O)[O-])c(N(C)c3ccccc3)n2)cc1OC,x,-3,82*,11,x,0
O=C1C=CC2(O[C@H](c3ccccc3)[C@@H](c3ccccc3)O2)[C@H](Sc2ccccc2O)C1,99*,-94,105*,82*,80*,94*
NC(=O)N/N=C/c1ccc([N+](=O)[O-])o1,-5,-8,-18,3,-3,9
CC(=O)N(C)C[C@@H]1Oc2cc(C#Cc3ccccn3)ccc2S(=O)(=O)N([C@@H](C)CO)C[C@@H]1C,11,x,x,x,x,x
SMILES,LGR2 inh,MITF TRPM1 HTS,TWEAK-Fn14 inh,EBV LMP1 NFkB,TROY NFkB inh,MITF TRPM1 inh
Cc1nc2ccccc2c(=O)n1-c1cccc(NC(=O)c2cccs2)c1,-3,-3,-7,6,1,-1
O=c1[nH]c2ccc(Cl)cc2c(-c2ccccc2)c1SC(=S)N1CCCCC1,x,6,77*,3,2,-9
CCOC(=O)Nc1ccc2c(C)cc(=O)oc2c1,-50,103*,1,-21,-36,-111
C[C@@H]1CN([C@@H](C)CO)C(=O)c2cc(NC(=O)Nc3ccc(C(F)(F)F)cc3)ccc2O[C@@H]1CN(C)C(=O)Nc1ccc(F)cc1,-32,x,x,x,x,x
COc1ccc(OC)c(NC(=O)CC2SC(=Nc3ccc(F)cc3)N(CCC3=CCCCC3)C2=O)c1 (stereo not given),-7,6,3,11,-3,-6
COc1ccc(C(=O)NCCNc2ccccc2[N+](=O)[O-])cc1,-40,66,4,-18,-30,-63
C=CCn1c2ccccc2c(=O)c2cc(C#CC3(O)CCCCC3)ccc21,u,69,2,-34,70*,-71
N#Cc1cnc(Nc2nc3ccccc3o2)nc1-c1ccccc1,x,9,-3,-13,7,-9
O=C(O)C[C@@H]1C[C@H]2c3cc(NC(=O)C4CCOCC4)ccc3O[C@H]2[C@@H](CO)O1,2,x,x,x,x,x
O=C(C[C@H]1CC[C@H](NC(=O)c2ccncc2)[C@@H](CO)O1)NCC1CCCCC1,-6,x,x,x,x,x
O=C(C[C@H]1CC[C@@H](NC(=O)Cc2ccccn2)[C@H](CO)O1)NCCCN1CCOCC1,-18,x,x,x,x,x
COc1ccc(-c2cc3nc(NCc4ccc(C)cc4C)n(C)c(=O)c3s2)cc1OC,-12,x,76*,x,26,x
CC(CC(=O)N1CCN(c2cccc(Cl)c2)CC1)S(=O)(=O)c1ccc2c(c1)NC(=O)CO2 (stereo not given),20,-23,59*,22,47,25
Cc1sc2ncnc(N3CCC(C(=O)N(C)CC(=O)Nc4cccc(F)c4)CC3)c2c1C,u,x,65*,29,41,x
COc1ccccc1N1CCN(c2ccc3ccccc3n2)CC1,-13,108*,49,-29,35,-113
c1csc(CNc2nc(Oc3ccncc3)c3sccc3n2)c1,-3,x,27,x,-7,x
O=C(CC1CC1)Nc1ccc2c(c1)[C@H]1C[C@@H](CC(=O)N3CCCCC3)O[C@H](CO)[C@H]1O2,-17,x,x,x,x,x
c1ccc(-c2cn3c4c(sc3n2)CCCC4)cc1,74*,0,89*,50*,72*,-4
COc1ccc(-c2oc3ncnc(NCCN4CCOCC4)c3c2-c2ccc(OC)cc2)cc1,x,-3,33,48*,16,1
